Experimental findings from PubChem BioAssay are described below.

Experiment [1] can be described thus: binders of probe aFSTL3 on microarray, primary screen, stem cell growth factor project, biochemical, small-molecule microarray, fluorescence 635/667 (AID 1064).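 Note: measures binding of the biotinylated anti-FSTL3 antibody to printed compounds.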 To be noted: higher = more signal.
Experiment [2] in a line: binders from COS7 lysate, DM2A8 probe, primary screen, torsin A project, cell lysate, small-molecule microarray, fluorescence 635/667 (AID 1065). To be noted: higher = more signal, COS7 lysate expressing mutant human TOR1A.
Experiment [3] in a line: binders of probe aFGF2 on microarray, primary screen, stem cell growth factor project, biochemical, small-molecule microarray, fluorescence 635/667 (AID 1067).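 Note: measures binding of biotinylated aFGF2 protein to printed compounds on slides; z-score merges feature fluorescence and signal-to-noise across triplicate slides.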 To be noted: higher = more signal.
A short description of experiment [4]: binders of probe aFGF10 on microarray, primary screen, stem cell growth factor project, biochemical, small-molecule microarray, fluorescence 635/667 (AID 1071).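 Note: score merges 667 nm spot intensity and signal to noise from triplicate slides.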 To be noted: higher = more signal.
Experiment [5] concerns the target Neurogenic locus notch homolog protein 2 (Homo sapiens) (UniProt Q04721). Briefly: Notch2 binders on small-molecule microarrays, primary screen, biochemical, small-molecule microarray, 635 nm fluorescence, stem cell growth factors (AID 1073). To be noted: Notch2 binding, higher = more signal.
Experiment [6] addresses Pro-neuregulin-1, membrane-bound isoform (Homo sapiens) (UniProt Q02297). Briefly: NRG1 binders on small-molecule microarrays, primary screen, psychiatric disease protein project, biochemical, small-molecule microarray, fluorescence 635/667 (AID 1075).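 Note: score combines 667 nm spot fluorescence with signal to noise.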 To be noted: NRG1 binding, 635 nm fluorescence, higher = more signal.
Experiment [7] concerns Neuregulin-1 EGF-like domain. Kind of experiment: binders of neuregulin-1 EGF-like domain, primary screen, biochemical, small-molecule microarray, 635 nm fluorescence (AID 1081).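 Note: binding of the protein to compounds printed on small-molecule microarray slides.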 To be noted: small-molecule microarray binding, higher = more signal.
Experiment [8] can be described thus: FRG1 promoter luciferase signal modulators, primary screen, FRG1 inhibition for FSHD, cell-based, C2C12 myotubes, firefly/Renilla luciferase, luminescence (AID 1084). To be noted: higher = more signal, called active from +8 up or from −8 down.
Experiment [9] in a line: binders of probe aFST on microarray, primary screen, stem cell growth factor project, biochemical, small-molecule microarray, fluorescence 635/667 (AID 1086).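 Note: score merges 667 nm fluorescence with signal-to-noise of each printed compound spot.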 To be noted: higher = more signal.
Experiment [10] in a line: binders of probe aHhip on microarray, primary screen, stem cell growth factor project, biochemical, small-molecule microarray, fluorescence 635/667 (AID 1087).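 Note: score merges spot fluorescence at 667nm with spot signal to noise ratio.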 To be noted: higher = more signal.
Experiment [11] has as its system PRMT1 (protein arginine N-methyltransferase 1). Kind of experiment: PRMT1 binders on small-molecule microarrays, primary screen, biochemical, small-molecule microarray, 635 nm fluorescence (AID 1088).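 Note: binding of Prmt1 protein to compounds spotted on small-molecule microarray slides.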 To be noted: small-molecule microarray binding, higher = more signal.
Experiment [12] in a line: yeast growth modulation, basal conditions, primary screen, YJM789 clinical isolate, OD600, 24 h (AID 1089).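 Note: growth of clinical yeast isolate S. cerevisiae YJM 789 seeded 1000 cells per well; test concentration not given here.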 To be noted: S. cerevisiae YJM789 growth, higher = more signal, called active from +8 up or from −8 down.
The nature of experiment [13]: fission yeast growth modulation, primary screen, strain 972, OD600, 24 h, no modulator (AID 1090).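 Note: basal condition with compound alone and no growth modifier present; test concentration not given here.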 To be noted: S. pombe 972 growth, higher = more signal, called active from +8 up or from −8 down.
Experiment [14] in a line: S. cerevisiae growth modulation with rapamycin, primary screen, strain BY4716, OD600, 96 h (AID 1091). Note: test concentration not given here. To be noted: higher = more signal, called active from +8 up or from −8 down.
Experiment [15] deals with Torsin-1A-interacting protein 2 (Homo sapiens) (UniProt Q8NFQ8). Kind of experiment: LULL1 binders on small-molecule microarray, primary screen, cell lysate, human LULL1 lysate, 635/667 nm fluorescence (AID 1092).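 Note: probe is lysate of COS7 cells overexpressing human LULL1; score merges per-feature 667 nm fluorescence with signal-to-noise.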 To be noted: hLULL1 lysate binding, 635 nm fluorescence, higher = more signal.
The nature of experiment [16]: E. coli growth modulation, two-sided OD650, primary screen, E. coli filamentation project, strain DRC41, 24 h (AID 1093).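 Note: MC1000 strain lacking acrAB efflux and sulA so SOS filamentation is blocked; test concentration not given here.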 To be noted: OD650, 24 h, higher = more signal, called active from +8 up or from −8 down.
The nature of experiment [17]: small-molecule microarray binders of probe aLefty2, primary screen, biochemical, biotinylated probe, 635/667 nm fluorescence (AID 1094).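 Note: score merges spot fluorescence near 667 nm with spot signal-to-noise ratio.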 To be noted: higher = more signal.
Experiment [18] has as its system Noggin (protein binding on small-molecule microarray). Kind of experiment: Noggin binders on small-molecule microarray, primary screen, biochemical, 635/667 nm fluorescence (AID 1095).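 Note: score merges 667 nm feature fluorescence with signal to noise over triplicate slides.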 To be noted: 635 nm fluorescence, higher = more signal.
For experiment [19], the target named is Neurogenic locus notch homolog protein 3 (Homo sapiens) (UniProt Q9UM47). Briefly: NOTCH3 binders on small-molecule microarray, primary screen, biochemical, 635/667 nm fluorescence (AID 1096). To be noted: NOTCH3 binding, 635 nm fluorescence, higher = more signal.
Experiment [20] is described as follows: small-molecule microarray binders of probe aEGFR, primary screen, biochemical, biotinylated probe, 635/667 nm fluorescence (AID 1097).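 Note: probe is a biotinylated anti-EGFR antibody binding compounds printed on slides; score combines fluorescence near 667 nm and signal to noise of each spot.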 To be noted: higher = more signal.

Active and inactive are the calls of the source.

Sequence of Torsin-1A-interacting protein 2 (Homo sapiens) (Q8NFQ8 whole entry, looked up): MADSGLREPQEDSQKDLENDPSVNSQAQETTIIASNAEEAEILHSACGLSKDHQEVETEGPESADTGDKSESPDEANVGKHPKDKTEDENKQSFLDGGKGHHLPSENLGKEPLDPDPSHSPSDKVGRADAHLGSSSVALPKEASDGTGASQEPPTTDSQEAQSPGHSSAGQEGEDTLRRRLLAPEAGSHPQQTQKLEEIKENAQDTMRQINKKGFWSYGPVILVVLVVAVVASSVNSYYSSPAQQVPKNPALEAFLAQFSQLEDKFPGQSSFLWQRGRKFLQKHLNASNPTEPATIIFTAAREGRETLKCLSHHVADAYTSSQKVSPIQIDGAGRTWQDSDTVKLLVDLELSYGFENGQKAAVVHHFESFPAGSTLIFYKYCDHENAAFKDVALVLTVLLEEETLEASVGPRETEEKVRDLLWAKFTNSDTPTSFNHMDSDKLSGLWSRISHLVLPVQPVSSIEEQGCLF
Sequence of Pro-neuregulin-1, membrane-bound isoform (Homo sapiens) (Q02297 whole entry, looked up, the tested form may be a part, canonical isoform): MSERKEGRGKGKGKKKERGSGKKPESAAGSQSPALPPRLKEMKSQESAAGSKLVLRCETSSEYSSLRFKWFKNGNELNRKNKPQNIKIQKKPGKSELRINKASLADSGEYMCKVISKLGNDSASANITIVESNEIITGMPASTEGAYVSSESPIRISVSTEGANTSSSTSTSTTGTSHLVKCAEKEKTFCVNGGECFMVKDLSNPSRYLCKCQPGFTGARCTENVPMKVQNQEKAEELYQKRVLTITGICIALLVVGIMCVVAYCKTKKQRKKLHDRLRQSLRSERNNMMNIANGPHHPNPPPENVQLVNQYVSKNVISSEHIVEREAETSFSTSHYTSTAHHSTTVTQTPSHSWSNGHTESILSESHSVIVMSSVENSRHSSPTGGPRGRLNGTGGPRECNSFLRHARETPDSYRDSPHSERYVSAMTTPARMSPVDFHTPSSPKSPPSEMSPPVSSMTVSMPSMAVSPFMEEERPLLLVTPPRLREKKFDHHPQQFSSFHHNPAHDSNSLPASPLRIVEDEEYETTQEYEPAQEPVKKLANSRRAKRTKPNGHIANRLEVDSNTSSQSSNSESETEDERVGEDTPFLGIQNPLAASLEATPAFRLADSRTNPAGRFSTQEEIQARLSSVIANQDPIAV
Sequence of Neurogenic locus notch homolog protein 2 (Homo sapiens) (Q04721 whole entry, looked up, canonical isoform): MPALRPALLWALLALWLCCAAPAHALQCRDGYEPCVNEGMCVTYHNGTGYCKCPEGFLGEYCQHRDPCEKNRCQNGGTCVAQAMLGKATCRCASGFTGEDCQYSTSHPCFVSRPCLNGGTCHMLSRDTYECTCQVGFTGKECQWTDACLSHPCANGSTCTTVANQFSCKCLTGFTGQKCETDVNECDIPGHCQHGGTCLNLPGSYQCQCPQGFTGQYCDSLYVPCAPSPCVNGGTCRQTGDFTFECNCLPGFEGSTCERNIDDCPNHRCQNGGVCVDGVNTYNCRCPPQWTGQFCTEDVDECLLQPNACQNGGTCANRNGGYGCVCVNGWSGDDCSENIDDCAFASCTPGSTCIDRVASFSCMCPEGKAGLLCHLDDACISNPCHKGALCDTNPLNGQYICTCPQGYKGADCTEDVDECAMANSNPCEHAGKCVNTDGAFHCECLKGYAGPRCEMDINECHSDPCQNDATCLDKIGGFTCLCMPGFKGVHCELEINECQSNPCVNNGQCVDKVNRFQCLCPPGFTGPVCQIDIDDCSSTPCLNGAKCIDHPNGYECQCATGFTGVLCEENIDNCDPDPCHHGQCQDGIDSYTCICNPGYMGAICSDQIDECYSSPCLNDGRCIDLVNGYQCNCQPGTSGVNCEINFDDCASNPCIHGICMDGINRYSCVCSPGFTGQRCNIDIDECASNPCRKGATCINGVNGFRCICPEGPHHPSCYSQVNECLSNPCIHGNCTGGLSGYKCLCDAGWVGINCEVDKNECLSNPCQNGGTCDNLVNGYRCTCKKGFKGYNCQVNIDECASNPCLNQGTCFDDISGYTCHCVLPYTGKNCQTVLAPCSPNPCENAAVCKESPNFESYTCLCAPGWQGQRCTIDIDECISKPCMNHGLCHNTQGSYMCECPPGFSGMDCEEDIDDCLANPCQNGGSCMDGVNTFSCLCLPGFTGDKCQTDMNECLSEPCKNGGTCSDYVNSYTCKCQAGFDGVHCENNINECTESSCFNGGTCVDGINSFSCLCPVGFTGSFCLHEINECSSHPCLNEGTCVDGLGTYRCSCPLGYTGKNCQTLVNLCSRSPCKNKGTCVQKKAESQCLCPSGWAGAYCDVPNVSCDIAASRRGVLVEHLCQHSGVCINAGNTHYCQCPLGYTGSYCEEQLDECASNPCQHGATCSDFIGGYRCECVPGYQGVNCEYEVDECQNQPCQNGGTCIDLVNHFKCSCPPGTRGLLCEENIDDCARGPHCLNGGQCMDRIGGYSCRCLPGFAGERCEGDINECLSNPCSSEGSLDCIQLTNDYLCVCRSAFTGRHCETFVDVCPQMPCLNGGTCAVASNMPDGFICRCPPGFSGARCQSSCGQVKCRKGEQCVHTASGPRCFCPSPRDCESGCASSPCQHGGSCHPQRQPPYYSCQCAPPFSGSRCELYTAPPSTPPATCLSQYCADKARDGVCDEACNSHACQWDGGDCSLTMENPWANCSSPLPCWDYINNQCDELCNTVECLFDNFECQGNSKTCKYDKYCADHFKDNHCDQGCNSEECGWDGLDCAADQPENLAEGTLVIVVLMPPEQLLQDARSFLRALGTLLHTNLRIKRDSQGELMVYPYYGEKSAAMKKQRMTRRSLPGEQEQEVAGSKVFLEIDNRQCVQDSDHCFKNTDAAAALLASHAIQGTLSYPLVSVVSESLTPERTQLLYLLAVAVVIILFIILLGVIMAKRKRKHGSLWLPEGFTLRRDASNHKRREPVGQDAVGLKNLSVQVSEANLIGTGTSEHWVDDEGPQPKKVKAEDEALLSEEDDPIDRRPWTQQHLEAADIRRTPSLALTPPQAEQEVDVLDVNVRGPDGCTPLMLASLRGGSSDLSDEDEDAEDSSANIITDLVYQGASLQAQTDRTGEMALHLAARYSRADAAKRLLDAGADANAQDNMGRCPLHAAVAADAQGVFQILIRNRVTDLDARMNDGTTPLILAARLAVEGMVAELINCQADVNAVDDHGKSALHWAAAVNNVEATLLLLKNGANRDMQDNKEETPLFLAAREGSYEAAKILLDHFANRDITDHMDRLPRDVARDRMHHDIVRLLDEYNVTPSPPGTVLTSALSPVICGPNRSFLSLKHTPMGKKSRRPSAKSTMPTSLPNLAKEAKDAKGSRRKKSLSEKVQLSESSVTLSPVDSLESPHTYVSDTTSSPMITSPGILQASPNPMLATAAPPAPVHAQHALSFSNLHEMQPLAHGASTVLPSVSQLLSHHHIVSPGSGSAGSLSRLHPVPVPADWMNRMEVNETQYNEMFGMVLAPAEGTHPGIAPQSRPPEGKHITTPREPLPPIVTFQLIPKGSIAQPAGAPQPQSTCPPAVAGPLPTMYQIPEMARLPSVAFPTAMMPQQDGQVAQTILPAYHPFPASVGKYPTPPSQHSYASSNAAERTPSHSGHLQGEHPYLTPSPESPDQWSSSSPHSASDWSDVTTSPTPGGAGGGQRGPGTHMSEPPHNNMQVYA

Turning to `CCCCC(O)C1C=CC2C(=O)N(C)C(=O)C2N1N(c1ccccc1)c1ccccc1` (stereo not given), the composite z-score came to 0.555 in experiment [1]; 1.3 in [2]; 0.0748 in [3]; 0.0636 in experiment [4]; 1.14 in [5]; 1.25 in experiment [6]. The composite z-score in experiment [7] is 0.999; in experiment [9], 0.701; in experiment [10], 0.0497; in experiment [11] it was 1.56; in experiment [15], 3.1; in experiment [17], -0.0441. Moreover, the composite z-score in experiment [18] was -0.0371; in [19] it was 1.1; in experiment [20], 0.111. For the same compound, the z-score in [8] is 0.667 (inactive); in experiment [12], -0.0289 (inactive); in [13] it was 0.483 (inactive); in experiment [14], 0.251 (inactive); in experiment [16] it was -1.8 (inactive).
As to `CC(C)[Si](C#C[Si](C(C)C)(C(C)C)C(C)C)(O[C@H](c1ccccc1)c1cn(Cc2ccccc2)nn1)C(C)C`, the composite z-score in experiment [1] is -0.353; in experiment [2] it was 0.213; in experiment [3] it was -0.1; in [4], 0.311; in [5], 0.615; in [6], -0.16. Further, the composite z-score in experiment [7] was 0.928; in experiment [9] it was 0.276; in [10], 0.0808; in [11], 1.26; in experiment [15] it was 0.754; in [17], -0.028. Further, the composite z-score in experiment [18] was 0.751; in experiment [19], 0.361; in [20], 0.0129. Further, the z-score in [8] was 0.133 (inactive); in experiment [12], 0.242 (inactive); in experiment [13], 0.641 (inactive); in experiment [14] it was 0.0108 (inactive); in experiment [16] it was 0.769 (inactive).
Consider `COc1ccc(C#Cc2ccc3c(c2)[C@]2(C(=O)N3)[C@H](c3ccc(O)cc3)N3[C@H](c4ccccc4)[C@H](c4ccccc4)OC(=O)[C@H]3[C@@H]2C(=O)Nc2nc3ccccc3s2)cc1`, for which the composite z-score in [1] was -0.552; in [2] it was -0.133; in experiment [3], -0.0242; in experiment [4] it was 0.534; in [5], 1.6; in experiment [6], 1.69. Moreover, the composite z-score in experiment [7] came to 1.36; in experiment [9], 1.01; in experiment [10] it was 0.113; in experiment [11] it was 1.55; in [15] it was 3.07; in experiment [17], 0.334. Further, the composite z-score in experiment [18] worked out at 0.46; in experiment [19], 1.05; in experiment [20], 0.484. For the same compound, the z-score in experiment [8] is 1.33 (inactive); in experiment [12] it was 1.51 (inactive); in experiment [13] it was -0.924 (inactive); in [14], -0.221 (inactive); in experiment [16] it was 1.92 (inactive).
`COc1cc(OC)c(C(O)C2C=CC3C(=O)N(Cc4ccccc4)C(=O)C3N2n2cnnc2)cc1Br` (stereo not given): the composite z-score in experiment [1] is -0.245; in [2] it was 2.19; in experiment [3], -0.0131; in [4], 0.919; in [5], 0.36; in [6] it was 1.32. For the same compound, the composite z-score was 1.12 in experiment [7]; 1.35 in experiment [9]; -0.0645 in experiment [10]; 1.11 in experiment [11]; 2.89 in [15]; 0.0208 in experiment [17]. Moreover, the composite z-score in [18] was 0.404; in experiment [19], 1.07; in experiment [20] it was -0.0343. Further, the z-score in [8] is 0.569 (inactive); in experiment [12], -1.92 (inactive); in experiment [13], -1.73 (inactive); in [14], 0.027 (inactive); in [16], -1.21 (inactive).
For the compound `CC(C)C[C@@H]1NC(=O)[C@@H]2C[C@H](C(=O)NCCCCCCN)[C@H](c3cccc(OCCO)c3)N2C1=O`, the composite z-score was 0.0713 in [1]; -0.262 in [2]; 0.107 in experiment [3]; 0.655 in [4]; 0.928 in [5]; 1.98 in experiment [6]. Further, the composite z-score in experiment [7] is 1.44; in [9], 0.819; in experiment [10], -0.121; in [11] it was 1.53; in [15], 2.98; in experiment [17] it was 0.235. Further, the composite z-score came to 0.993 in experiment [18], 1.12 in experiment [19] and 0.0499 in [20]. Besides, the z-score in experiment [8] is 1.32 (inactive); in [12] it was -0.148 (inactive); in experiment [13], -0.114 (inactive); in [14], -0.502 (inactive); in experiment [16], 1.03 (inactive).
Turning to `CO[C@H]1O[C@H](CO)[C@@H](OC(=O)Nc2ccc3c(c2)OCO3)[C@H](OC(=O)Nc2ccc3c(c2)OCO3)[C@@H]1OC(=O)Nc1ccc2c(c1)OCO2`, the composite z-score in experiment [1] was -0.202; in [2], 0.584; in experiment [3] it was 0.256; in experiment [4] it was 1.21; in experiment [5] it was 1.26; in experiment [6], 1.78. Further, the composite z-score in experiment [7] came out at 1.2; in experiment [9], 0.338; in [10] it was 0.0818; in experiment [11], 1.54; in experiment [15], 3.44; in experiment [17], 0.0909. Further, the composite z-score in [18] is 0.643; in experiment [19], 1.03; in experiment [20] it was -0.039. Moreover, the z-score was 2.2 (inactive) in experiment [8]; 1.15 (inactive) in experiment [12]; 1.37 (inactive) in [13]; 5.69 (inactive) in [14]; 0.508 (inactive) in experiment [16].
